# Sampled rows, rich in hits. Any-hit rate of the full collection: about 2.4%.
# D2 ag-1 – Beta-Arrestin HTS for Positive Allosteric Modulators of the Human D2 Dopamine Receptor: Agonists; DiscoveRx PathHunter D2 beta-arrestin, luminescence, 90 min; 100% = 57 uM dopamine signal; activation, % (test concentration not listed); D(2) dopamine receptor (Homo sapiens), P14416; hit rate 0.084% among 360,000; in the data active = activation above about 40%; inconclusive = between about 15% and that limit
# Target sequence (P14416 whole entry, looked up): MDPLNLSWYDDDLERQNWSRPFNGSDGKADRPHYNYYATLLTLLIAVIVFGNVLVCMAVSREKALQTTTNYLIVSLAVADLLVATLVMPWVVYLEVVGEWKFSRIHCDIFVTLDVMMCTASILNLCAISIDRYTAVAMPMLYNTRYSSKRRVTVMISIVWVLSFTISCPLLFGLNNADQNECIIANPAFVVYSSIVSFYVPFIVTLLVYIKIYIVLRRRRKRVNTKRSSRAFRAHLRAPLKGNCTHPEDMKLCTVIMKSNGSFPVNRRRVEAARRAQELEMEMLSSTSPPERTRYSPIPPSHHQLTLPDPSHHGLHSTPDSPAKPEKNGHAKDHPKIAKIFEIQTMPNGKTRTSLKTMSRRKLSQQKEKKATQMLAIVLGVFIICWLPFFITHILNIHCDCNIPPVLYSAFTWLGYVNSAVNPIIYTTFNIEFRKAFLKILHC
#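 Agonist mode: compounds alone added to overnight-plated D2 PathHunter cells for 90 min at 37 C, with 57 uM final dopamine (EC100) defining full response. Beta-arrestin recruitment detected by chemiluminescent reagent, read after 1 h at ambient temperature.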
# D2 PAM-1 – Beta-Arrestin HTS for Positive Allosteric Modulators of the Human D2 Dopamine Receptor: Potentiators; D(2) dopamine receptor (Homo sapiens), P14416; DiscoveRx D2 beta-arrestin cells, luminescence, 90 min; 100% = 57 uM dopamine signal; potentiation, % (test concentration not listed); hit rate 0.23% among 360,000; in the data active = potentiation above about 50%; inconclusive = mostly about 30% to 49%
#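 PathHunter beta-arrestin assay in DiscoveRx D2 cells. Compounds were added with an EC20 of dopamine (50 nM final) for 90 min at 37 deg C. Luminescence was read 1 h after detection reagent, with 57 uM dopamine as the EC100 control.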
# D2 ag-2 – HTS Assay for Allosteric Agonists of the Human D2 Dopamine Receptor: Primary Screen for Agonists | AID 485358, 2010 | HEK293 T-REx D2 cells, calcium flux agonist mode | D(2) dopamine receptor (Homo sapiens), P14416 | hit rate 0.53% among 340,000 | activation, % at 2 µM;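 active = activation over 3 SD above normal in the single-dose calcium agonist read, cut at about 30% in these data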
#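 Tetracycline-induced HEK293 Trex cells with D2 receptor force-coupled to calcium signaling, plated overnight at 30 C and loaded with no-wash calcium dye. Calcium flux read kinetically for 180 s after compound addition; responses flag agonists.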
# D2 PAM-2 – HTS Assay for Positive Allosteric Modulators of the Human D2 Dopamine Receptor: Primary Screen for Potentiators; potentiation, % at 10 µM; HEK293 T-REx D2, calcium flux, EC20 dopamine potentiation; D(2) dopamine receptor (Homo sapiens), P14416; hit rate 0.34% among 340,000;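 active = potentiation over 3 SD above the plate norm, cut at about 30% in these data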
#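 Calcium flux readout, no-wash dye, 1 read/s. Inducible HEK293 Trex D2 line, overnight 30 C. Compound alone 180 s (agonist flags), then EC20 dopamine, another 180 s to score potentiation.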
# D2 antagonist – HTS Assay for Allosteric Antagonists of the Human D2 Dopamine Receptor: Primary Screen for Antagonists. inhibition, % at 10 µM. AID 485344, 2010. hit rate 2% among 340,000. HEK293 TREx D2 cells, calcium flux, dopamine EC80. D(2) dopamine receptor (Homo sapiens), P14416; in the data active = inhibition above about 30%; inactive = below that, where a call was filed
#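 Compounds are added to dye-loaded, induced HEK293 T-REx cells coupled to calcium release via D2; after a 3 min kinetic read an EC80 dopamine stimulus is given and fluorescence is recorded for 3 more min.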
# Numbers stand for hits; n = inactive; u = inconclusive; x = not tested or not shown; ! = not active in a repeat.
SMILES,D2 ag-1,D2 PAM-1,D2 ag-2,D2 PAM-2,D2 antagonist
CCc1ccc(C(=O)NN(C(=O)c2ccc(CC)cc2)C(C)(C)C)cc1,n,n,n,n,n
COc1ccc(Cn2c3nc4ccccc4nc3c3c(=O)n(Cc4ccco4)c(C)nc32)cc1,x,x,n,n,33
CC(=O)c1ccc(N2CCN(C(=O)c3cccc(Oc4ccccc4)c3)CC2)cc1,n,n,n,n,35
O=C(CSc1nc(=O)n(Cc2ccncc2)c2c1CCC2)Nc1ccc(F)cc1F,x,x,n,n,x
O=C(c1ccc(-c2ccccc2)cc1)C1CCCN(Cc2ccncc2)C1 (stereo not drawn),n,n,n,n,75
COCCCNC(=O)c1oc2c(c1C)-c1nn(Cc3cccc(Cl)c3)cc1CC2,x,x,n,n,x
CCOc1ccc(Cl)cc1S(=O)(=O)n1cnc2ccccc21,n,n,n,n,n
Cc1oc(-c2ccccc2F)nc1CS(=O)(=O)CC(=O)NCCCN1CC(C)CC(C)C1 (stereo not drawn),n,n,n,n,48
Cc1cc(OCCN2CCCCCC2)ccc1[N+](=O)[O-],n,n,n,n,34
CSc1ccc(CN2CCC(C)(Oc3ccc(C(C)=O)cc3)C2)cc1 (stereo not drawn),n,n,x,x,x
O=C(/C=C/c1ccccc1Cl)OCC(=O)N1CCc2ccccc21,n,n,x,x,x
Cc1nc2ncnn2c(N2CCN(c3cccc(C(F)(F)F)c3)CC2)c1C,n,n,x,x,x
CN1C(=O)/C(=C\c2ccc(N(C)C)cc2)OC1=S,n,n,86,n,47
COc1ccc(-c2ccc3c(n2)sc2c(=O)[nH]c(=O)[nH]c23)cc1OC,x,x,n,n,n
COc1ccc(C2CN=NC23CCCc2ccccc2C3=O)cc1 (stereo not drawn),n,64,n,n,n
COCCNC(=O)C1(C)CCCN(Cc2ccc3ccccc3c2Br)C1 (stereo not drawn),n,n,x,x,x
Cc1ccc(/C=N/NC(=O)CSc2nnc(-c3ccccc3)n2-c2ccc(Cl)cc2)o1,n,54,n,n,n
CCCCN1CCCC1CNC(=O)c1cc(C#N)c2ccccc2c1OC (stereo not drawn),x,x,n,n,84
Cn1cccc1-c1cc(C(=O)N/N=C/c2ccc(F)cc2)[nH]n1,n,n,n,x,61
COc1ccc(NC(=O)c2ccc(NC(=O)CN3CCN(c4ccc(O)cc4)CC3)cc2)cc1,124,n,x,x,x
Cc1ccc(OCC(=O)OCc2cc(=O)n3nc(C4CCCCC4)sc3n2)cc1C,x,x,n,n,x
CCOC(=O)CN(C(=O)CSc1nnc2c(n1)[nH]c1ccc(F)cc12)c1ccccc1,n,n,n,n,72
C=CCNC(=S)Nc1sc2c(c1C(=O)OCC)CCN(C(=O)OCC)C2,n,n,n,40,n
OCCN1CCN(c2ncnc3sc4c(c23)CCCC4)CC1,n,n,n,n,n
O=C(Nc1ccc(F)c(F)c1)C1CCCN1S(=O)(=O)c1cccc2nsnc12 (stereo not drawn),x,x,n,n,x
SMILES,D2 ag-1,D2 PAM-1,D2 ag-2,D2 PAM-2,D2 antagonist
Cc1cccc(C)c1NCc1n[nH]c(=S)n1-c1ccccc1,n,n,n,n,51
Cc1ccc(C(=O)N2CCc3cc(CNC(=O)CCc4ccccc4)ccc32)cc1,x,x,n,n,x
Cc1cc(O)c(C(C)C)cc1N=Nc1ccccc1C(=O)O,n,n,n,n,n
CC(=O)Nc1ccccc1C(=O)N1CC(C)OC(C)C1 (stereo not drawn),n,n,n,40,n
O=C(Oc1ccc(Cl)c2ccccc12)N1CCCCC1,n,n,n,n,56
COc1ccc(NC(=O)NNC(=O)CCc2ccc(O)c(O)c2)cc1OC,n,n,39.0,n,n
CCCOc1ccc(C2C(=O)N(C3CCCCCC3)CC(=O)N2C(C)C)cc1OC (stereo not drawn),x,x,x,n,x
Cc1c(C(C)NC(=O)Nc2ccc(F)cc2F)cnn1C (stereo not drawn),n,n,n,n,38
COC(=O)c1ccc(-n2c(/C=C/c3cc(OC)c(OC)c(OC)c3)nc3cc(Cl)ccc3c2=O)cc1,x,x,n,n,x
COc1ccc(-c2cc(C(F)(F)F)nc(N3CCN(C)CC3)n2)cc1,n,n,n,n,39
CCOC(=O)/C(=C\C=C1/Sc2cc(OCC)c(OCC)cc2N1CC)C(C)=O,n,n,100.0,n,65.5
Cc1cccc(NC(=O)CCCCCN2C(=O)c3ccccc3C2=O)n1,n,n,n,n,35
COc1ccc(N(Cc2cccs2)C(=O)COc2ccc(C(C)C)cc2)cc1,x,x,n,n,x
CCN(CC)C(=O)CN1C(=O)/C(=C/c2ccccc2)SC1=S,n,n,n,n,n
O=C(C1CCCCC1)N(Cc1ccccc1)c1ccccn1,n,n,n,n,n
CCn1c(SCC(=O)N/N=C/c2ccc(C)o2)nnc1-c1ccccc1,n,n,n,n,57
O=C(NCc1ccc(Cl)cc1)C1CCCN(c2nc3ccccc3n3cccc23)C1 (stereo not drawn),x,x,n,n,x
COc1ccc(C)cc1NS(=O)(=O)c1ccc(Cl)nc1,n,n,n,n,n
Cc1ccc2oc(-c3ccc(Cl)c(NC(=O)c4ccc(OC(C)C)cc4)c3)nc2c1,x,x,n,n,x
CC(C)CCOP(=O)(c1ccc(N(C)C)cc1)C(O)c1ccc(Cl)cc1Cl (stereo not drawn),40.4,n,n,n,n
N/C(Cc1ccc(Cl)cc1)=N\OC(=O)Cc1ccc([N+](=O)[O-])cc1,u,86,n,n,n
COc1ccc(C2Nc3ccccc3C(=O)N2NS(=O)(=O)c2ccccc2)cc1 (stereo not drawn),n,n,n,n,39
CCc1ccc(NC(=O)c2ccc3c(O)c(S(=O)(=O)c4ccccc4)c(=O)[nH]c3c2)cc1,x,x,x,n,x
CCOC(=O)CCNC(=O)N1CCC(CCOc2ccccc2)(C(=O)OCC)CC1,n,n,x,x,x
CC1CN(C(=O)CCC(=O)NCCCN2CCN(Cc3ccccc3)CC2)c2cc(Cl)ccc2O1 (stereo not drawn),n,n,n,n,37
Nc1cc(=O)nc(SCC(=O)Nc2ccc(F)cc2)n1-c1ccccc1Cl,x,x,n,n,x

# Assay outcomes (PubChem)
